This assay has as its system VDR homodimer (NR concentration 270 nM). As to the kind of experiment: PBM binding z-score (relative to random genomic background probes); higher = stronger binding; sequences stand for … in GC…GCGATTGACAGCGTAGAATGAAGG
A digest of the protocol:
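Ligand-free nuclear receptor dimers were bound for 1 h to custom Agilent 4×180K protein-binding microarrays. Detection used antibodies against each partner (one per run). Binding z-scores rest on regression-normalized fluorescence, with random background probes as the reference.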
TTACCAAGGTGAGCTGAGCTCGTTGATCCAACTC gave a PBM binding z-score of -0.959.

AGAACGAGGGCAATAAGTTGATAGCACGGGTGGC: the PBM binding z-score was found to be 2.26.

Regarding CGTCAAAGATCAACTAAGGTAACGTAAAGCACGC, the PBM binding z-score came out at 0.342.

For the sequence AGAACGAGGGCAAGCTGAGTTGATAGCAGAGTAG, the PBM binding z-score stood at 1.36.

As to TTACCAAGGTGAAGGGTCGTTGATGCACGCCTTG, the PBM binding z-score is 1.16.

CCGACTGGGGCAGAACGGTTACCATACCATCCGG registered a PBM binding z-score of -0.33.

As for TCATATAGGTGAATGCTAGGTGAAAGTCCGATCT, the PBM binding z-score is -0.483.

The sequence TGGCCTAGGTCATTGGGCCAGTATAGTACGCATC gave a PBM binding z-score of 0.451.

The sequence TCTTGTAGGTCAAGCAGGTTAAGAAAGCCTGAGT showed a PBM binding z-score of 1.49.

ATCGAAAGGTCGAGGTGATTATAGAGAAAGGGAA displayed a PBM binding z-score of 0.821.

As for CGAACGAGGGCATGGGTTGATAGCAAATGCCGAT, the PBM binding z-score worked out at 1.72.

The sequence TTATATAGGTAAACAGGTGAAAGTCCGTAAGTTA registered a PBM binding z-score of 0.242.

The sequence CCTACTGGGCCAAAAAGGTCATTGAGGCCGATAA gave a PBM binding z-score of 3.39.

Sequence CCTACTGGGCCAAAGGTCATTCATTCCAATGCTC registered a PBM binding z-score of 3.3.

TAGCCTACGTCAGATCGGGCCAGTATACGCTATA: the PBM binding z-score is -0.727.

Turning to ATCTCTAGGAAACAAGTTCAGTGAAAGAGAGGAC, the PBM binding z-score was 2.27.

Turning to CCAACTAGGTCAGAACAGGACAGTGAAGGATGAT, the PBM binding z-score turned out to be 0.723.

In turn, CCGACTGCGGCATAAGGTTACCATAAGCCAGCCC gave a PBM binding z-score of -0.279.

For the origin of these results see the supplement of paper PMC6555819.
